High-throughput results deposited in PubChem by several laboratories.
EBNA-1 inhibitor – blocks EBNA-1 binding to DNA | EBNA-1 DNA binding, fluorescence polarization | inhibition, % at 14.8 µM | 0.34% of 300,000 active; in the data active = inhibition above about 28%
LANA-H2A inh – blocks KSHV LANA binding to histone H2A/H2B; Q9QR71; cell-free LANA-H2A/H2B peptide, fluorescence polarization; 0.6% of 320,000 active; inhibition, % (test concentration not listed); in the data active = inhibition mostly above about 10%, no sharp cut-off; inactive = mostly below about 6.7%
Target sequence (Q9QR71 whole entry, looked up): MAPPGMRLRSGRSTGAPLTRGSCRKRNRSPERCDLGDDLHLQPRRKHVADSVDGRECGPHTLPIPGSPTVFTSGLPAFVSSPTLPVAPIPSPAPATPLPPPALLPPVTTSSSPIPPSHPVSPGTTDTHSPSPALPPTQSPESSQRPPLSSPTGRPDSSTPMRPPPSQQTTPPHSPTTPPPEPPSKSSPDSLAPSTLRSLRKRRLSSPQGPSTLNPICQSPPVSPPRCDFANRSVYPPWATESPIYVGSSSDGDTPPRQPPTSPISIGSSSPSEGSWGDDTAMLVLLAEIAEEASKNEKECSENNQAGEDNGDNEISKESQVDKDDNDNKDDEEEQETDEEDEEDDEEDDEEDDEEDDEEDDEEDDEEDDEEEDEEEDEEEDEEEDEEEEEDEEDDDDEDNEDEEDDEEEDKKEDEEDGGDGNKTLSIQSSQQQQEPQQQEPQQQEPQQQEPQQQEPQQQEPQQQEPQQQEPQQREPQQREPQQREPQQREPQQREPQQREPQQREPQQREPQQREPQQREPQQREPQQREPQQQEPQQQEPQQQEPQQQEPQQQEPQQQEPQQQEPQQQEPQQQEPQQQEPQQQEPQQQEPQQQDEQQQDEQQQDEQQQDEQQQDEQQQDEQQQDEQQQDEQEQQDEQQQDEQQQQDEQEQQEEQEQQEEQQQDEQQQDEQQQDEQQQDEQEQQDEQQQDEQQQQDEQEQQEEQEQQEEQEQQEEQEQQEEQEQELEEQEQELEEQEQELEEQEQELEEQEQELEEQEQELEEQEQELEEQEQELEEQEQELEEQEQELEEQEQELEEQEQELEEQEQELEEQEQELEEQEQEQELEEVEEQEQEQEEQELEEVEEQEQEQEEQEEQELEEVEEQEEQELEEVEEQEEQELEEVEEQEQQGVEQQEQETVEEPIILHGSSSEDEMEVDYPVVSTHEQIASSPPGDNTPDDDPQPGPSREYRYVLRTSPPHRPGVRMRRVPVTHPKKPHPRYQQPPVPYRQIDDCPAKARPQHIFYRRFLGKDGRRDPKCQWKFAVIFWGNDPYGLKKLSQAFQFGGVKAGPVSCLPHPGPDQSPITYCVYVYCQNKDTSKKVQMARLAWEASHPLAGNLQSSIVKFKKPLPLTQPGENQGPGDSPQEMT
LYPLA1 inh – LYPLA1 (human) inhibition in PME1 counter-screen; O75608; recombinant LYPLA1, FP-Rh probe fluorescence polarization; 0.16% of 320,000 active; inhibition, % at 5.9 µM;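 active = inhibition above the mean of all tested compounds plus 3 SD, set per campaign, cut at about 14% in these data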;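 also: inhibitors block serine hydrolase probe labeling of LYPLA1 so polarization falls; 0% = enzyme with DMSO and 100% = wells lacking LYPLA1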
ZTA DNA inh – blocks Epstein-Barr virus ZTA, an EBNA-1 counter-screen; ZTA-DNA binding, fluorescence polarization; 0.15% of 320,000 active; inhibition, % at 11 µM; in the data active = inhibition above about 33%
LYPLA2 counter – blocks human lysophospholipase 2, a PME1 counter-screen; inhibition, % at 5.9 µM; AID 2177; 0.38% of 320,000 active; recombinant LYPLA2, FP-Rh probe fluorescence polarization; O95372;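 active = inhibition above the screen-wide mean plus 3 SD, limit set per campaign, cut at about 26% in these data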;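 also: 0% = LYPLA2 with DMSO and 100% = wells lacking LYPLA2 enzyme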
An asterisk follows results filed as active; / = no result shown; + = active, no number. A selection: hits, their analogues and other compounds. The true share with any hit is near 1.4%.

SMILES | EBNA-1 inhibitor | LANA-H2A inh | LYPLA1 inh | ZTA DNA inh | LYPLA2 counter
CC(=O)Nc1ccc(NC(=O)CCC(=O)OCC(=O)c2cccc([N+](=O)[O-])c2)cc1 | -3 | 2 | -3 | -1 | -4
CCCc1nnc(NS(=O)(=O)c2ccc(OC)cc2)s1 | 5 | 15* | -1 | -5 | -9
O=C1CC(c2ccc(Cl)cc2)CC(O)=C1C=NCCO (stereo unspecified) | 4 | 3 | -2 | 4 | 1
Cc1cccn2c(CNCCc3ccccn3)c(C(=O)N3CCOCC3)nc12 | 5 | 29* | -2 | -2 | 6
Cc1ccc(S(=O)(=O)N2CCC(C(=O)NCCCN3CCCCCC3)CC2)cc1 | 4 | -1 | -2 | 2 | -6
CC(=O)Nc1ccc(S(=O)(=O)NCCC(=O)OCc2nc(N)nc(Nc3ccccc3C)n2)cc1 | -6 | 157* | 0 | -6 | 2
CCOc1ccc(C(=O)NC(C(=O)NCCc2ccc(S(N)(=O)=O)cc2)C(C)C)cc1 (stereo unspecified) | 8 | 14* | 3 | -20 | 4
O=[N+]([O-])c1cc(Cc2ccccc2)cc(C=Nc2ccc(N3CCOCC3)cc2)c1O | 40* | 0 | -2 | 77* | 5
O=C(Nc1ccc(S(=O)(=O)Nc2cnc3ccccc3n2)cc1)c1cc(F)c(F)cc1Cl | -8 | 22* | 4 | -1 | -2
CC1(C2CC2)NC(=O)N(CC(=O)Nc2ccc(C(F)(F)F)cc2)C1=O (stereo unspecified) | / | 12* | 1 | 4 | 0
Cc1ccc(C(c2cc(Br)ccc2O)N2CCSCC2)cc1 (stereo unspecified) | 0 | -5 | -3 | -20 | -2
COc1ccccc1NC(=O)Cn1c(C)cc(=O)c2cccc(OC)c21 | -14 | 25* | -1 | 8 | -3
O=C(CNC(=O)c1cc(Cl)cc([N+](=O)[O-])c1)NC1CC1 | / | -2 | / | / | /
O=C(NC(=S)Nn1cnc2c(cnn2-c2ccccc2)c1=O)c1ccc(Oc2ccccc2)cc1 | 31* | 0 | -5 | -1 | -1
CC(=O)N1CCC(N2CCN(c3ccccc3F)CC2)CC1 | -3 | 17* | -3 | -3 | 0
Cc1nc(C(=O)Nc2ccc(F)cc2)nn1-c1ccc([N+](=O)[O-])cc1 | -15 | 12* | 4 | -24 | 12
COc1ccc(C=O)c(OC)c1 | 3 | 12* | 0 | -13 | 2
C[C@H]1COC2=C1C(=O)C(=O)c1c2ccc2c1CCCC2(C)C | -5 | -1 | 5 | -1 | 48*
Cc1ccc(C)c(-n2ccnc2SCC(=O)c2c(N)n(C3CC3)c(=O)[nH]c2=O)c1 | / | + | 6 | -23 | 0
O=[N+]([O-])c1ccccc1/C=N\N1CCN(c2ccccc2)CC1 | 2 | -5 | 2 | 8 | 2
O=[N+]([O-])c1ccc(Oc2ccc(C(F)(F)F)cn2)cc1 | -2 | -9 | -4 | -4 | 5
Cc1ccc(NC(=O)CN2C(=O)N/C(=C\c3ccco3)C2=O)cc1 | / | 8 | / | / | /
CN(C)c1ccc(NC(=O)COC(=O)c2ccc3c(c2)OCO3)cc1 | / | 13 | / | / | /
C[C@H](CO)N1C[C@H](C)[C@@H](CN(C)S(C)(=O)=O)Oc2ccc(NC(=O)NC3CCCCC3)cc2C1=O | / | -1 | / | / | /
CC(C)(C)c1ccc(C(=O)n2cnc3ccccc32)cc1 | -1 | 6 | -3 | 6 | -4
SMILES | EBNA-1 inhibitor | LANA-H2A inh | LYPLA1 inh | ZTA DNA inh | LYPLA2 counter
Cc1cc(NC(=O)C(C)SCC(=O)N(Cc2ccccc2)c2ccccc2)no1 (stereo unspecified) | -2 | 6 | -3 | -6 | 2
CCOCCc1nn2c(=O)cc(CSCC(=O)Nc3cc(C)cc(C)c3)nc2s1 | -11 | 4 | 0 | -3 | 3
Cc1ccc(N(CC(=O)NCc2ccc(F)cc2)C(=O)CCC(=O)Nc2ccccn2)cc1C | -4 | 26* | -2 | 0 | 4
CC(C)C(c1nnnn1C1CCCC1)N1CCC(C(N)=O)CC1 (stereo unspecified) | 2 | -3 | 1 | 18 | -2
COC/C=C/C1=CC2=CC(=O)C(C)(OC(=O)c3cnc4ccccc4n3)C(=O)C2=CN1CCN1CCOCC1 (stereo unspecified) | 10 | 18* | 3 | 1 | -1
Cc1ccc(NC(=O)C(C)OC(=O)COc2cccc(C(F)(F)F)c2)cc1 (stereo unspecified) | / | 19* | 1 | -1 | -2
COc1ccc(CCN2CC(C(=O)N(C)Cc3ccccc3OC)CCC2=O)cc1 (stereo unspecified) | -2 | 12* | -2 | -10 | -1
COc1ccc(NC(=O)CSc2nccn2Cc2ccco2)cc1 | 8 | 3 | -2 | 2 | 7
O=C(CN1CCN(CN2C(=O)NC3(CCCCCC3)C2=O)CC1)Nc1ccc(F)cc1 | / | -6 | 1 | -11 | -3
O=C(NCC1CCCO1)c1cccc(S(=O)(=O)Nc2ccc(F)cc2)c1 (stereo unspecified) | / | 63* | -2 | -4 | 5
O=C(C1CC(=O)N(c2ccc(F)cc2)C1)N1CCOCC1 (stereo unspecified) | -2 | -2 | -7 | 8 | -8
CCOc1ccc(C(=O)Nc2ccc(S(=O)(=O)N3C[C@@H]4C[C@@H](C3)c3cccc(=O)n3C4)cc2)cc1 | / | 17* | 0 | -5 | 3
CN(CC(=O)Nc1ccc(Cl)c(Cl)c1)C(=O)c1cccc2cccnc12 | / | 70* | -2 | -9 | 5
Cc1ccc(S(=O)(=O)N(CC(=O)Nc2ccc(C(N)=O)cc2)C(=O)N2CCN(C)CC2)cc1 | -4 | 3 | 1 | -11 | 1
CCOC(=O)CSc1nnc(CCCCCN2C(=O)c3cccc4cccc(c34)C2=O)o1 | 11 | 4 | 0 | 13 | 4
COCCCNCCOc1ccc(C(C)(C)c2ccccc2)cc1 | -4 | -4 | -4 | 17 | 2
CC(=O)Nc1nonc1NC(C)=O | -15 | 0 | 3 | 4 | -3
Cc1ccc(C)c(C(=O)COC(=O)CCCC(=O)Nc2cc(C(F)(F)F)ccc2Cl)c1 | -13 | 12* | 0 | -20 | -6
COc1ccc(CCNC(=O)CN(c2cc(OC)ccc2OC)S(=O)(=O)c2ccccc2)cc1 | 5 | -7 | 1 | -2 | -3
COc1ccc(C(=O)NCc2ccc3c(c2)OCO3)cc1 | 6 | 0 | 5 | 8 | 1
O=C(CCCN1C(=O)c2cccnc2C1=O)Nc1ccccc1F | -3 | -1 | 3 | 2 | 0
CCC/C(=N/NC(=O)c1cccc(Cl)c1)c1ccccc1 | 8 | 14* | 0 | -15 | -6
COC(=O)N/N=C/c1cc(N=Nc2ccccc2)ccc1O | -12 | 3 | -1 | -5 | 0
O=C(CCNC(=O)c1ccc([N+](=O)[O-])cc1)NCc1ccco1 | / | -1 | -1 | 6 | -6
COc1ccc(N(CC(=O)NCc2ccc(C)cc2)S(=O)(=O)c2c(C)noc2C)cc1 | 6 | -3 | -1 | -14 | -1
CCOc1cc(CNc2ccc(O)cc2)cc(Br)c1OCc1ccccc1F | 3 | 0 | 7 | -1 | 13
CCCCOc1ccc(C(=O)NNC(=O)c2cnccn2)cc1OC | / | 5 | / | / | /
COc1cccc(N2CC(O)=C(c3nc4ccccc4s3)C2=N)c1 | 4 | -5 | -1 | -12 | 2
